Growth data for nine compounds are collected here from PubChem BioAssay (NCI).

About 83,000 compounds went through this panel and 20% of them were active in at least one assay; those are over-represented in the sample as a whole.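 Treatment: one concentration, 48 hours, 96-well format. Scoring: percent growth, with anything below 10 considered active.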 Unmarked numbers belong to inactive results. The source made the active and inactive calls.

Test in all cases: NCI-60 one-dose screen, 48 h (100 = growth as untreated, 0 = no growth, -100 = all killed)
One assay concerns HCT-15 colon. The settings on record: 10 µM unless noted.
The test system of another assay is SNB-75 CNS. Conditions: 10 µM.
In another assay the test system is SNB-19 CNS. The settings on record: 10 µM unless noted.
In a further assay the test system is PC-3 prostate. The settings on record: 10 µM unless noted.
For the next assay, the system named is SK-MEL-5 melanoma. The settings on record: 10 µM unless noted.
Another assay concerns UACC-62 melanoma. Conditions: 10 µM unless noted.
The test system of a further assay is LOX IMVI melanoma. Conditions: 10 µM unless noted.
Another assay concerns SK-MEL-28 melanoma. Conditions: 10 µM unless noted.
The subject of another assay is SK-MEL-2 melanoma. Conditions: 10 µM unless noted.
The test system of the next assay is SN12C renal. The settings on record: 10 µM unless noted.
Another assay relates to UO-31 renal. Conditions: 10 µM unless noted.
In another assay the test system is TK-10 renal. The settings on record: 10 µM unless noted.
The next assay relates to ACHN renal. The settings on record: 10 µM unless noted.
Another assay deals with CAKI-1 renal. The settings on record: 10 µM unless noted.
The subject of a further assay is A498 renal. Conditions: 10 µM unless noted.
The subject of a further assay is MOLT-4 leukemia. Conditions: 10 µM unless noted.
For another assay, the system named is U251 CNS. The settings on record: 10 µM unless noted.
The test system of a further assay is EKVX NSCLC. The settings on record: 10 µM unless noted.
A further assay concerns CCRF-CEM leukemia. The settings on record: 10 µM unless noted.

Regarding `COc1cc(/C=C/c2cc(/C=C/c3ccc(O)c(OC)c3)n(C(N)=O)n2)ccc1O`, the growth with HCT-15 colon was 4.33% (active); in the assay with SNB-75 CNS, -40.9% (active); with SNB-19 CNS, 4.95% (active); with PC-3 prostate it was -23.5% (active); with SK-MEL-5 melanoma, -33% (active); with UACC-62 melanoma it was -47.2% (active). In addition, the growth was 1.48% (active) in the assay with LOX IMVI melanoma; -24.6% (active) in the assay on SK-MEL-28 melanoma; -52.7% (active) with SK-MEL-2 melanoma; -5.22% (active) in the assay on SN12C renal; -22.1% (active) in the assay on UO-31 renal; 4.79% (active) in the assay on TK-10 renal. Besides, the growth in the assay with ACHN renal was -11.2% (active); in the assay with CAKI-1 renal, 14.1%; with A498 renal, -24.4% (active); with MOLT-4 leukemia, -33% (active).
In the case of `COc1ccccc1CNCCCN1C(=O)c2ccc3c4c(ccc(c24)C1=O)C(=O)N(CCCNCCCCNCCCN)C3=O`, the growth is -32.1% (active) in the assay with HCT-15 colon; -79.7% (active) in the assay with SNB-75 CNS; -51.8% (active) with U251 CNS; -1.44% (active) in the assay on PC-3 prostate; -99.3% (active) in the assay with SK-MEL-5 melanoma; -52% (active) in the assay on UACC-62 melanoma. Further, the growth in the assay on LOX IMVI melanoma was 1.41% (active); in the assay on SK-MEL-28 melanoma, -75.7% (active); with SK-MEL-2 melanoma it was -54.6% (active); with EKVX NSCLC it was -41% (active); in the assay with SN12C renal, -32.8% (active); in the assay with UO-31 renal, -1.99% (active). Further, the growth was -10.1% (active) in the assay on TK-10 renal; 7.3% (active) in the assay on CAKI-1 renal; -58.1% (active) in the assay on A498 renal; -19.1% (active) with CCRF-CEM leukemia; -28.4% (active) in the assay with MOLT-4 leukemia.
With `O=[N+]([O-])c1cccc(-c2nc3sccn3c2-c2ccnc(NCCCNS(=O)(=O)c3ccc(Cl)cc3)n2)c1`, the growth in the assay on HCT-15 colon was 35.2%; in the assay on SNB-19 CNS, 83.5%; in the assay on U251 CNS, 87.8%; in the assay on PC-3 prostate, 28.1%; with SK-MEL-5 melanoma, -17.2% (active); with UACC-62 melanoma it was 7.02% (active). Also, the growth in the assay on LOX IMVI melanoma is 35.4%; in the assay on SK-MEL-28 melanoma it was 66%; with SK-MEL-2 melanoma it was 45.3%; with EKVX NSCLC, 50.9%; in the assay on SN12C renal, 53.8%; in the assay with UO-31 renal, 22.2%. Further, the growth in the assay on TK-10 renal is 117%; in the assay on ACHN renal it was 47.8%; in the assay with CAKI-1 renal, 43.8%; in the assay with A498 renal, 68%; with CCRF-CEM leukemia it was 16.7%; with MOLT-4 leukemia, 13.7%.
As for `COc1cc(/C=C/C(=O)c2cccc(-n3cc(-c4cc(OC)c(OC)c(OC)c4)[nH]c3=O)c2)cc(OC)c1OC`, the growth in the assay on HCT-15 colon is -4.5% (active); with SNB-19 CNS, 56.6%; in the assay with U251 CNS it was -41% (active); in the assay with PC-3 prostate it was 9.89% (active); with SK-MEL-5 melanoma, 27%; in the assay with UACC-62 melanoma it was 7.42% (active). The growth in the assay on LOX IMVI melanoma was -55% (active); with SK-MEL-28 melanoma, 4.45% (active); in the assay on SK-MEL-2 melanoma it was -2.34% (active); with EKVX NSCLC it was 51.6%; in the assay with SN12C renal, 11.5%; in the assay on UO-31 renal, 6.2% (active). Besides, the growth was 27.8% in the assay with TK-10 renal; -57.6% (active) in the assay with ACHN renal; -24.2% (active) in the assay with CAKI-1 renal; 76.4% in the assay on A498 renal; -1.54% (active) in the assay on CCRF-CEM leukemia; -16% (active) in the assay on MOLT-4 leukemia.
For the compound `Cn1c(=O)c2[nH]c(C3CC=CCC3)nc2n(C)c1=O` (stereo not given), the growth with HCT-15 colon was 106%; in the assay on SNB-75 CNS it was 93.9%; in the assay with SNB-19 CNS it was 100%; in the assay on PC-3 prostate, 87.6%; in the assay on UACC-62 melanoma, 96%; in the assay with LOX IMVI melanoma, 105%. Moreover, the growth in the assay with SK-MEL-28 melanoma is 117%; in the assay with SK-MEL-2 melanoma, 97.6%; in the assay on EKVX NSCLC, 113%; with SN12C renal, 99.4%; in the assay on UO-31 renal, 72.3%; in the assay on TK-10 renal, 112%. In addition, the growth in the assay on ACHN renal was 101%; in the assay on CAKI-1 renal, 118%; with A498 renal, 105%; in the assay with MOLT-4 leukemia, 123%.
As to `Cc1ccc2nc(Cl)cc(=O)n2c1`, the growth in the assay with HCT-15 colon was 102%; in the assay with SNB-19 CNS it was 105%; in the assay with U251 CNS, 119%; in the assay on PC-3 prostate it was 96.9%; with SK-MEL-5 melanoma, 120%; in the assay on UACC-62 melanoma it was 102%. The growth with LOX IMVI melanoma is 112%; in the assay on SK-MEL-28 melanoma, 120%; in the assay with SK-MEL-2 melanoma, 107%; in the assay on EKVX NSCLC, 114%; in the assay with SN12C renal, 101%; in the assay on UO-31 renal it was 84.3%. For the same compound, the growth was 109% in the assay on TK-10 renal; 99.1% with ACHN renal; 111% in the assay on CAKI-1 renal; 107% with A498 renal; 94.4% in the assay with CCRF-CEM leukemia; 106% in the assay with MOLT-4 leukemia.
For the compound `C=C[C@@H]1C[C@@H]2Cc3ccccc3N1O2`, the growth in the assay with HCT-15 colon is 107%; with SNB-75 CNS, 102%; with SNB-19 CNS, 109%; with PC-3 prostate, 116%; in the assay with SK-MEL-5 melanoma it was 107%; in the assay with UACC-62 melanoma it was 101%. The growth with LOX IMVI melanoma is 104%; in the assay with SK-MEL-28 melanoma, 109%; with SK-MEL-2 melanoma, 87.8%; in the assay on EKVX NSCLC it was 99.5%; in the assay on SN12C renal, 97.5%; in the assay with UO-31 renal, 102%. For the same compound, the growth with TK-10 renal was 108%; in the assay on ACHN renal it was 110%; in the assay with CAKI-1 renal, 97.8%; with A498 renal it was 107%; in the assay with CCRF-CEM leukemia, -50% (active); with MOLT-4 leukemia, 28.9%.
For the compound `COc1ccc(-c2cn(-c3cccc(C(=O)/C=C/c4cc(OC)c(OC)c(OC)c4)c3)c(=O)[nH]2)cc1OC`, the growth in the assay on HCT-15 colon is 82.1%; with SNB-19 CNS, 108%; in the assay with U251 CNS, 71.6%; with PC-3 prostate, 81.5%; with SK-MEL-5 melanoma, 88.3%; in the assay on UACC-62 melanoma it was 73.1%. In addition, the growth with LOX IMVI melanoma was 69.4%; in the assay with SK-MEL-28 melanoma, 98.9%; in the assay on SK-MEL-2 melanoma, 75.3%; with EKVX NSCLC, 98%; in the assay with SN12C renal, 78.1%; with UO-31 renal it was 68.3%. For the same compound, the growth was 96.1% in the assay on TK-10 renal; 81.8% with ACHN renal; 96% with CAKI-1 renal; 90.3% with A498 renal; 34.3% with CCRF-CEM leukemia; 70.4% with MOLT-4 leukemia.
Turning to `CC(C)(C)OC(=O)NC(CSCc1ccccc1)C(=O)ON1C(=O)CCC1=O` (stereo not given), the growth is 103% in the assay with HCT-15 colon; 105% with SNB-75 CNS; 106% in the assay on SNB-19 CNS; 91.3% in the assay with PC-3 prostate; 112% with UACC-62 melanoma; 104% with LOX IMVI melanoma. For the same compound, the growth with SK-MEL-28 melanoma was 120%; in the assay on EKVX NSCLC, 113%; with SN12C renal, 107%; with UO-31 renal it was 90.8%; in the assay with TK-10 renal, 119%; in the assay with ACHN renal, 101%. The growth in the assay with CAKI-1 renal is 112%; in the assay on A498 renal it was 110%; with CCRF-CEM leukemia, 96.7%; with MOLT-4 leukemia it was 97%.
